Assay [1] in a line: qHTS assay to identify small molecule antagonists of the estrogen related receptor (ERR) signaling pathway from Tox21 library - cell viability counter screen (AID 1224834). Also: nearly all actives have a fitted effect of over 30% in size. Also: potency is read from the fitted curve at half-maximal effect. The procedure, abridged:
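Fluorescence from CellTiter-Fluor gives the viability read-out, taken 30 min after reagent addition. Before that, ERR cells seeded 6 h earlier were incubated with compounds for 17.5 h at 37 C.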

The target of assay [2] is Luciferin 4-monooxygenase (Photinus pyralis) (UniProt P08659). Briefly: qHTS assay to identify small molecule inhibitors of firefly luciferase (AID 1224835). Also: nearly all actives have a fitted effect of over 25% in size. Also: potency is read from the fitted curve at half-maximal effect. In a few lines: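 Inhibition of purified Photinus luciferase is measured by luminescence. Substrate levels (D-luciferin, ATP) sit at their KM values. Each compound is tested in a concentration series.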
The nature of assay [3]: qHTS assay to identify small molecule agonists of the constitutive androstane receptor (CAR) signaling pathway - cell viability counter screen (AID 1224836). Also: nearly all actives have a fitted effect of over 45% in size. In a few lines: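 Double-stable HepG2 hepatoma cells (hCAR plus CYP2B6-2.2kb) are treated for 23 h at 37 C with test compounds in 15-point concentration series. PK11195 at 0.75 uM final is co-added. Cell viability is quantified by CellTiter-Fluor.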

Assay [4] is described as follows: qHTS assay to identify small molecule antagonists of the constitutive androstane receptor (CAR) signaling pathway - cell viability counter screen (AID 1224837). Also: nearly all actives have a fitted effect of over 45% in size. The procedure, abridged: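 HepG2-CYP2B6-hCAR cells, 2500/well, 4 hr pre-incubation; compound titration, 15 conc.; CITCO 50 nM final; 23 hr, 37 C/5% CO2; CellTiter-Fluor, fluorescence intensity.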
Assay [5] has as its target Nuclear receptor subfamily 1 group I member 3 (Homo sapiens) (UniProt Q14994). As to the kind of experiment: qHTS assay to identify small molecule antagonists of the constitutive androstane receptor (CAR) signaling pathway (AID 1224838).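 Also: HepG2 cells stably expressing hCAR with CYP2B6 luciferase reporter stimulated by CITCO; nearly all actives have a fitted effect of over 40% in size.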 In a few lines:
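HepG2-CYP2B6-hCAR cells; 4 h pre-incubation; cpd (15 conc) + CITCO 50 nM final; 24 h, 37 C/5% CO2; ONE-Glo, luminescence.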

Assay [6] has the same target. As to the kind of experiment: qHTS assay to identify small molecule agonists of the constitutive androstane receptor (CAR) signaling pathway (AID 1224839).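 Also: HepG2 cells stably carrying human CAR and a CYP2B6 luciferase reporter; nearly all actives have a fitted effect of over 15% in size.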 The procedure, abridged:
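Readout: firefly luciferase luminescence via ONE-Glo. System: HepG2 double-stable for hCAR and CYP2B6-2.2kb. Conditions: 15-point compound titration, PK11195 at 0.75 uM final, 24 h incubation.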

Assay [7] in a line: qHTS assay to identify small molecule antagonists of the estrogen related receptor signaling pathway with the pleiotropic PPARgamma coactivator (PGC) from Tox21 10K library - cell viability counter screen (AID 1224840; active = well fitted cell-killing curve with a large enough effect in the repeat runs, not every such curve was filed as active; also: nearly all actives have a fitted effect of over 40% in size). The procedure, abridged: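 PGC/ERR cells, 2,000/well; 6 h pre-incubation 37 C/5% CO2; cpd in DMSO via pin tool; 17.5 h 37 C; CellTiter-Fluor, 30 min; fluorescence.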

The nature of assay [8]: qHTS assay to identify small molecule antagonists of the estrogen related receptor signaling pathway with the pleiotropic PPARgamma coactivator (PGC) from Tox21 10K library (AID 1224841; call rule not given here; also: actives are mostly falling curves and most rising ones were filed inactive; nearly all actives have a fitted effect of over 50% in size). In a few lines:
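PGC/ERR cell line, 2,000 cells/well; 6 h pre-incubation 37 C/5% CO2; compounds (DMSO) pinned in; 18 h, 37 C; One-Glo, 30 min RT; luminescence.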

The nature of assay [9]: qHTS assay to identify small molecule agonists of the estrogen related receptor signaling pathway with the pleiotropic PPARgamma coactivator (PGC) from Tox21 10K library (AID 1224842). Also: nearly all actives have a fitted effect of over 15% in size. The procedure, abridged:
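Luminescence from One-Glo (30 min, room temperature) measured after PGC/ERR cells had 18 h at 37 C with pinned compound (23 nL in DMSO). Cells had been seeded at 2,000 per well and pre-incubated 6 h.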

For assay [10], the target named is Thyrotropin receptor (Homo sapiens) (UniProt P16473). As to the kind of experiment: qHTS assay to identify small molecule agonists of the thyroid stimulating hormone receptor (TSHR) signaling pathway (AID 1224843; calls by dose curve; also: nearly all actives have a fitted effect of over 45% in size; also: potency is read from the fitted curve at half-maximal effect). The procedure, abridged: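 HEK293 cells stably bearing the thyrotropin receptor were plated at 800 cells/well and challenged with compound (30 min, RT). Accumulated cAMP was quantified via cAMP-d2 competing for cryptate-tagged antibody.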

Assay [11] is described as follows: qHTS assay to identify small molecule agonists of the hypoxia (HIF-1) signaling pathway - cell viability counter screen (AID 1224844; calls by dose curve; also: nearly all actives have a fitted effect of over 50% in size; also: potency is read from the fitted curve at half-maximal effect). The procedure, abridged: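 ME-180 HRE-bla cells, 2,000/well, 0.5% dialyzed FBS; 5 hr settle, 17 hr compound at 37C/5% CO2; CCF4-AM reporter read first, then CellTiter-Glo luminescence after 30 min RT.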
Assay [12] in a line: qHTS assay to identify small molecule agonists of H2AX (AID 1224845; active = well fitted activation curve with a large enough effect in the signal ratio in the repeat runs, not every such curve was filed as active; the % refers to the signal ratio). In a few lines:
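Phospho-H2AX Ser139 measured by HTRF (ex 320 nm; em 665 and 620 nm) after 24 hr antibody incubation. Compounds, 15 concentrations, 0.76% DMSO, were applied to CHO-K1 cells for 3hr at 37C before lysis.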

A short description of assay [13]: qHTS assay to identify small molecule agonists of the hypoxia (HIF-1) signaling pathway (AID 1224846; active = well fitted activation curve with a large enough effect in the signal ratio in the repeat runs, not every such curve was filed as active; the % refers to the signal ratio). In a few lines:
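Cell line: CellSensor HRE-bla ME-180; 2,000 cells/well; 0.5% dialyzed FBS; 5 h preincubation; DMSO compound pin transfer; 17 h, 37C, 5% CO2; CCF4-AM added; bla FRET signal scored for activation.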

Assay [14] is described as follows: qHTS assay to identify small molecule agonists of H2AX - cell viability counter screen (AID 1224847; calls by dose curve;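 also: wild-type CHO-K1 cells; top concentration of the series differs between compounds; nearly all actives have a fitted effect of over 30% in size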). In a few lines: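 For this counter screen, overnight-attached CHO-K1 cells received test compounds (15 concentrations, 0.76% DMSO final); 3 hr later at 37C, CellTiter-Glo reagent was added and luminescence recorded after 30 min at room temperature.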
Assay [15] in a line: qHTS assay to identify small molecule antagonists of the estrogen related receptor (ERR) signaling pathway from Tox21 library (AID 1224848). Also: nearly all actives have a fitted effect of over 50% in size. The procedure, abridged: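 Reading was by luminescence 30 min after ONE-Glo addition. Before that, ERR cells at 2,000 per well had rested 6 h at 37 C/5% CO2 and then received pin-tooled compounds in DMSO for 18 h at 37 C.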
Assay [16] in a line: qHTS assay to identify small molecule agonists of the estrogen related receptor (ERR) signaling pathway from Tox21 library (AID 1224849; calls by dose curve; also: nearly all actives have a fitted effect of over 15% in size). The conditions noted are these: ERR reporter cell line, ONE-Glo luciferase, 18 h. The procedure, abridged:
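ERR cells, 6 h pre-incubation 37 C/5% CO2; cpd in DMSO pinned; 18 h 37 C; ONE-Glo added, 30 min RT; luminescence read. Agonist mode, qHTS.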

Assay [17] is described as follows: qHTS RealTime-Glo MT Cell Viability Assay in HepG2 cells - 24 hour (AID 1224867). Also: nearly all actives have a fitted effect of over 50% in size. The procedure, abridged: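 HepG2 cells were seeded at 600 cells/well together with NanoLuc luciferase and a cell-permeant prosubstrate, preincubated 5 h at 37 C/5% CO2, then pin-dosed with compounds in DMSO. Nonlytic luminescence from viable cells was read at each time point.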
Assay [18] is described as follows: qHTS RealTime-Glo MT Cell Viability Assay in HEK293 cells - 32 hour (AID 1224868). The procedure, abridged: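 HEK293 cells were seeded at 600 cells/well together with NanoLuc luciferase and cell-permeant prosubstrate, preincubated 5 h at 37 C/5% CO2, then given compound in DMSO by pintool. Luminescence from viable-cell prosubstrate reduction was read repeatedly over 40 h.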

The nature of assay [19]: A CellTox Green Cytotoxicity Assay to monitor cytotoxicity in HEK293 cells - 0 hour (AID 1224869). Also: nearly all actives have a fitted effect of over 50% in size. The procedure, abridged:
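Nonlytic real-time cytotoxicity: HEK293 + CellTox Green reagent plated, 5 h preincubation, pintool compound addition (23 nL in DMSO), 37 C for 40 h, fluorescence measured at successive time points.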

The nature of assay [20]: qHTS assay to identify small molecule agonists of the estrogen related receptor signaling pathway with the pleiotropic PPARgamma coactivator (PGC) (AID 1224823). In a few lines:
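PGC/ERR reporter cells were seeded, rested 6 h at 37 C/5% CO2, then exposed to compounds in DMSO by pin transfer for 18 h at 37 C. Luciferase activity was read as luminescence after One-Glo reagent and 30 min at room temperature.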

[21] abbreviates: at 92.4 µM (top of the series) unless noted.

Records with an inconclusive call do not appear. The source holds several records for some structures; these can differ, active in one and inactive in another. Activity calls are given as the source filed them. Unless noted, calls follow the shape of the dose curve; as a rule, active = well fitted curve in the direction sought with a large enough effect in the repeat runs; inconclusive = weak or mixed curves; inactive = no such curve, though single readings can be large; an effect the other way counts as inactive or inconclusive.
% is scaled to controls: 0 for no effect and ±100 for the full control effect.

Sequence of Nuclear receptor subfamily 1 group I member 3 (Homo sapiens) (Q14994 whole entry, looked up): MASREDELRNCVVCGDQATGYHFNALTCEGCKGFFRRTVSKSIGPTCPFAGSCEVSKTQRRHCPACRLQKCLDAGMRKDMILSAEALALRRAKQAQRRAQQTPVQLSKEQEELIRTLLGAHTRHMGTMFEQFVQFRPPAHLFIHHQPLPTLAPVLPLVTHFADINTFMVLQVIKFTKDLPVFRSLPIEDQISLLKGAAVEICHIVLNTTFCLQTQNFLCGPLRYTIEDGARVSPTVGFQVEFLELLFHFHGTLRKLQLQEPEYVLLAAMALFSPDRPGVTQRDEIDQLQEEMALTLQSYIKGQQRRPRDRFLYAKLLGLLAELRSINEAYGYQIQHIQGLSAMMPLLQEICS
Sequence of Thyrotropin receptor (Homo sapiens) (P16473 whole entry, looked up): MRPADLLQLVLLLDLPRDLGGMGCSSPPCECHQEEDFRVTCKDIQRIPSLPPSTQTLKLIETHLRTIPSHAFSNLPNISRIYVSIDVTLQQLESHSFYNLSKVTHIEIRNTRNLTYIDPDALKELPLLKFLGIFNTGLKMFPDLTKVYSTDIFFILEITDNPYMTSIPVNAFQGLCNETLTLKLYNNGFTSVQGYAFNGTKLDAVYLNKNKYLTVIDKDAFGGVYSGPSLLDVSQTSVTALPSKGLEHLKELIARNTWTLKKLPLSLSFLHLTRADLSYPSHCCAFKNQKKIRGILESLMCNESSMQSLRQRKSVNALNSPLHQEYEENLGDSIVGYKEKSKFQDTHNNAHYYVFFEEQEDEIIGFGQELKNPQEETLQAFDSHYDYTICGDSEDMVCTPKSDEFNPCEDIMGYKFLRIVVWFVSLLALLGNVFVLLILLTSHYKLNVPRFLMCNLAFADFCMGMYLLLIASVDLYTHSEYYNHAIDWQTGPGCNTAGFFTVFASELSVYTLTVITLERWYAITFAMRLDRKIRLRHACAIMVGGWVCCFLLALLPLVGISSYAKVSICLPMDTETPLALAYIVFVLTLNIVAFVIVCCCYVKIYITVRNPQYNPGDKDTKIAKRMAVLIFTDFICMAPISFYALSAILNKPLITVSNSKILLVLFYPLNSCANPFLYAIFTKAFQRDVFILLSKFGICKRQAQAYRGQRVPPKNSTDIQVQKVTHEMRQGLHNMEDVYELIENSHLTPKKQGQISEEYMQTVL
Sequence of Luciferin 4-monooxygenase (Photinus pyralis) (P08659 whole entry, looked up): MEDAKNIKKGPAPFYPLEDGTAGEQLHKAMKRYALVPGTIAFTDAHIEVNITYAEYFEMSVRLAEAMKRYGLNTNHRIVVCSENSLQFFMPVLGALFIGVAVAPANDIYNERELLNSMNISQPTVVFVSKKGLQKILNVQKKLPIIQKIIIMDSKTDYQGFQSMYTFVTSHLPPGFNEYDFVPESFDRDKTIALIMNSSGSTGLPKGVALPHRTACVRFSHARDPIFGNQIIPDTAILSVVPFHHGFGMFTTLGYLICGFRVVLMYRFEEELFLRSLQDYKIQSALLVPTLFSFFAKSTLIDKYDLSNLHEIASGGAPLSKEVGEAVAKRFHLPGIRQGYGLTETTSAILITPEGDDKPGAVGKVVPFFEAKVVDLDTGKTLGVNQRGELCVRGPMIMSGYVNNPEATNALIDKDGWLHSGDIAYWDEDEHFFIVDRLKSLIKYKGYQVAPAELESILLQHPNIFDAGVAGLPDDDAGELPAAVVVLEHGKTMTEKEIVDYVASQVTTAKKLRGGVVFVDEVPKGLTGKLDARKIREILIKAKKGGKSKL

Consider `O=C(O)CCCl`, for which the Potency entry in assay [1], in [2], in [3], in [4], in assay [5] and in assay [6] was “inactive” throughout. In addition, the Potency result in [7], in [8], in [10], in [11], in assay [14] and in assay [15] was “inactive” in each case. The Potency entry in assay [17], in [18] and in assay [19] was “inactive” each time. Moreover, the outcome in assay [9], in assay [12] and in [13] was inactive. The activity change, positive = activation in [16] (setting [21]) was -15.3% (inactive).

On to `COC(=O)C1=C(C)NC(C)=C(C(=O)OC)C1c1ccccc1[N+](=O)[O-]`, for which the molecule was classed as inactive in assay [20], in assay [9] and in assay [12]. Further, the Potency is 54.5 µM (active) and inactive in [1]; 40 µM (active) and inactive in assay [2]; 54.5 µM (active) and inactive in [10]; 49 µM (active) and inactive in assay [11]. The Potency result in [3], in assay [4], in [7], in assay [8], in assay [14] and in assay [15] was “inactive” throughout. The Potency entry in assay [17], in assay [18] and in assay [19] was “inactive” each time. In addition, the activity change, positive = activation was -8.97% (inactive) in assay [16] (at 42.5 µM (top of the series)) and -13.3% (inactive) in assay [16] (at 92.4 µM (top of the series)).

Turning to `C[C@](N)(Cc1ccc(O)cc1)C(=O)O`, the outcome in assay [20] was inactive. In addition, the viability change, negative = cytotoxic in assay [1] is 1.82% [at 8.39 µM] (inactive); in assay [3], 11.1% [at 8.39 µM] (inactive); in assay [7] it was -0.23% [at 8.39 µM] (inactive). In addition, the activity change, negative = inhibition in assay [2] was 0.0392% [at 10.5 µM] (inactive). For the same molecule, the activity change, negative = cytotoxicity in assay [4] is 2.5% [at 8.39 µM] (inactive); in [11], 3.27% [at 6.97 µM] (inactive); in assay [14], 2.42% [at 14 µM] (inactive); in assay [17] it was 0.0825% [at 6.97 µM] (inactive). In addition, in assay [8], the activity, negative = inhibition is -1.66% [at 8.39 µM] (inactive). The activation in [9] is -0.549% [at 8.39 µM] (inactive); in assay [10], -7.31% [at 8.39 µM] (inactive). Also, the activation (H2AX phosphorylation) in [12] is -0.087% [at 14 µM] (inactive). The activity change, positive = activation in [16] (setting [21]) was 2.18% [at 8.39 µM] (inactive). Further, the cytotoxicity in assay [19] is 5.11% [at 6.97 µM] (inactive).

With `CCCCCCCCCCCCN(CCCCCCCCCCCC)CCCCCCCCCCCC`, the Potency entry in [1], in assay [2], in [3], in assay [4], in [5] and in assay [6] was “inactive” in each case. The Potency result in assay [7], in [8], in assay [10], in [11], in assay [14] and in assay [15] was “inactive” in each case. The Potency entry in assay [17], in [18] and in assay [19] was “inactive” in each case. For the same molecule, the molecule was called inactive in [9], in assay [12] and in [13]. For the same molecule, the activity change, positive = activation in assay [16] (setting [21]) is 5.6% (inactive).

On to `Brc1c(NC2=NCCN2)ccc2nccnc12`, for which the molecule was called inactive in assay [20] and in assay [12]. In addition, the Potency entry in assay [1], in [3], in assay [4], in [5], in [6] and in assay [7] was “inactive” in each case. The Potency result in assay [8], in [10], in assay [11], in [14], in assay [15] and in assay [17] was “inactive” throughout. Besides, the Potency entry in [18] and in [19] was “inactive” each time. Moreover, in assay [16] (setting [21]), the activity change, positive = activation is 3.51% [at 42.5 µM] (inactive).

These data come from PubChem BioAssay (Tox21).
